The results in this text go back to ChEMBL document CHEMBL3988442, “University of Dundee, Small-Polar-MMV Screening Library” (2021).

About 13,000 (27%) of roughly 48,000 compounds showed an effect of 50% or more. This is one part of the list.

The assay deals with Wolbachia pipientis. Put plainly: Anti-Wolbachia Cell-Based Screen. The arrangement: scale not given: in the data most compounds retested in dose-response had high values. The note with it: 5 µM. The assay is classed as functional.
Take `Cn1ccnc1CNc1c(F)cccc1-n1cccn1`: the “Percent Effect” value is given as -3.206%.
As for `COc1ccc(OCC(=O)NS(=O)(=O)c2ccc(Br)s2)cc1`, the figure is 71.28%; as for `CCOc1ccc(-n2ccc3nc(N4CCCC4)ncc3c2=O)cc1`, -8.321%.
In the case of `COc1cccc2cc(CNCc3ccnc(N(C)C)c3)oc12`, the “Percent Effect” value amounted to 97.53%.
Next, `CN(CCO)C[C@@H]1CN(C(=O)c2c(F)cccc2Cl)C[C@@H]1CO`: -7.74%; `CNC(=O)[C@@H]1CN(C(=O)C(C)C)C[C@H]1c1ccnc(N2CCCC2)n1.Cl`: 109.4%.
`CCn1cc(CNc2ccc3nccnc3c2)cn1`: the “Percent Effect” value is 0.1341%.
Turning to `O=C(Nc1cccnc1)Nc1ccn(CC(F)F)n1`, the “Percent Effect” value was -6.683%.
For the molecule `Cc1ccccc1-n1cc(-c2ccnc(N3CCCC(O)C3)n2)cn1` (centres undefined), the “Percent Effect” value is reported as 107.7%.
As for `Cc1nc(C)n(C2CCCN(C(=O)c3cccc4[nH]ncc34)C2)n1` (centres undefined), the figure is 0.6187%.
For `CCc1ccc2c(C3CN(CC4CCC4)C3)ncn2c1.O=C(O)C(F)(F)F`, the “Percent Effect” value was 1.201%.
Regarding `O=C(CN(Cc1ccco1)C1CC1)Nc1ccc(Br)cn1`, the “Percent Effect” value is on record as 5.807%.
As to `COc1ccc(CN2CCC(c3cc(O)nc(C)n3)C2)c(OC)c1.O=C(O)CC(O)(CC(=O)O)C(=O)O` (centres undefined), the “Percent Effect” value amounted to 122.8%.
Next, `O=C(NCc1ccccc1)NCC(O)c1cccc(F)c1` (centres undefined): 95.34%.
Next, `COc1cc(C(=O)NC2COc3ccccc3C2)ccc1OCC(N)=O` (centres undefined): 16.72%; `O=C(CCc1ccsc1)Nc1cnccc1O`: 9.927%; `CCN1CCN(Cc2c(C3CCCC3)[nH]c3ncccc23)CC1`: 101.4%.
As to `CN(Cc1ccc(Br)o1)C(=O)Nc1cccnc1`, the “Percent Effect” value is given as 14.31%.
On to `CO[C@H]1COCCN(C(=O)c2ccc(C#N)cc2)C1`, for which the “Percent Effect” value is 6.544%.
Consider `CCc1nn(C)c(Cl)c1CN1CCN(c2nc(C(N)=O)cs2)CC1`, for which the “Percent Effect” value came out at 12.42%.
With `CNC(=O)c1ccc(C2CN(C(=O)c3cnn(C)c3)CCO2)nc1` (centres undefined), the “Percent Effect” value was determined as 109.7%.
For `O=C1CC(C(=O)Nc2nnc(-c3cccs3)[nH]2)c2ccccc2N1` (centres undefined), the “Percent Effect” value is -3.979%.
`CC(CC(=O)Nc1ccc(C(=O)N(C)C)c(Cl)c1)n1cccc1` (centres undefined): the “Percent Effect” value amounted to -5.842%.
For the molecule `CCc1ccc(O)c(C(=O)N2CCCN(CC(=O)N(CC)CC)CC2)c1`, the “Percent Effect” value was -4.449%.
As for `CC(NC1(CNC(=O)CC(C)(C)C)CCOCC1)c1ccccc1` (centres undefined), the figure is 7.994%; as for `CCc1ccccc1OCCN1CCC(NS(C)(=O)=O)CC1`, 2.392%; as for `CC(C)OC(=O)CCNC(=O)Nc1cccc2ncccc12`, -2.669%.
For the molecule `Cc1nn(C)cc1C1=NS(=O)(=O)N(C)C(C(=O)Nc2ccc(Cl)cc2)=C1`, the “Percent Effect” value amounted to 140.7%.
Take `Cn1ccc2c(C(=O)NCCCS(C)(=O)=O)cccc21`: the “Percent Effect” value is on record as -9.064%.
Next, `Cc1nc(CN2CCN(C(=O)c3sccc3C)CC2)cs1`: 154.8%; `Cc1cccc(C)c1OCCNC(=O)NC(C)c1nncn1C` (centres undefined): 5.116%.
As to `CN1CCC2(CCCN(c3nccc(C(F)(F)F)n3)C2)CC1.O=C(O)C(F)(F)F`, the “Percent Effect” value was -32.78%.
As for `CC(=O)NCC(=O)N1CCOC2(CCCN(c3cccnc3)C2)C1.O=C(O)C(F)(F)F` (centres undefined), the figure is -5.55%; as for `Cc1nnc(NC(=O)N2CCC(N3CCCCC3)CC2)s1`, 6.357%.
On to `Cc1ccc(S(=O)(=O)N(C)CC(N)=O)c(Cl)c1`, for which the “Percent Effect” value is 2.18%.
For `CCc1cnc(CN(C)C2CCN(Cc3nnc(C4CC4)n3C)C2)o1` (centres undefined), the “Percent Effect” value amounted to 100.6%.
Next, `Cc1nc(-c2ccc(Cl)s2)sc1C(=O)NCCS(N)(=O)=O`: -0.7868%; `Cn1ccnc1CN1CCCC(CO)(CCc2ccccc2)C1` (centres undefined): 4.446%.
As for `CNC(=O)C1CCCCN1C(=O)c1n[nH]c(=O)c2ccccc12` (centres undefined), the figure is 98.92%; as for `Cc1noc(CCCC(=O)N2CCNC(=O)C2)n1`, -6.568%; as for `COCCN(C)C(=O)Nc1ccn(-c2cccc(C(F)(F)F)c2)n1`, -15.63%.
Next, `Oc1cccc(CN2CCN(c3nccc(CCC(F)(F)F)n3)CC2)c1`: 0.5395%; `Cc1ccc(NC(=O)c2cccc(OCc3nnnn3C)c2)nc1`: 97.4%; `CC1(C)CCN1C(=O)c1cc(F)cc2[nH]cnc12`: 96.75%.
Consider `CC(C)NC(=O)NC[C@H]1OC[C@@H](NCc2ccc(S(C)(=O)=O)cc2)[C@@H]1O`, for which the “Percent Effect” value is 9.83%.
On to `Cc1cnn(C2CCCN(C(=O)CCCOc3cccc(F)c3)C2)c1` (centres undefined), for which the “Percent Effect” value is 4.981%.
Next, `Cc1noc([C@]23COC[C@H]2CN(S(C)(=O)=O)C3)n1`: 1.796%; `CN1CCN(C2CCN(CC(=O)NCC(F)(F)F)CC2)C1=O`: -4.835%; `Cc1ccc(N(C)CC(O)COCc2ccccc2F)c(C)c1` (centres undefined): 0.5576%.
As to `CCS(=O)(=O)N1C[C@@H](O)[C@H](N(C)Cc2ccc(F)cc2)C1`, the “Percent Effect” value was 127.5%.
As for `COCC1CN(Cc2ccc(C)o2)Cc2nnn(CC3CC3)c21.O=C(O)C(F)(F)F` (centres undefined), the figure is -2.139%; as for `c1cnnc(N2CCCC2CNc2ncnc3ccccc23)c1` (centres undefined), 0.08494%; as for `CN1CCN2C[C@@H](NC(=O)c3nc4ccccc4[nH]3)C[C@H]2C1`, 10.91%.
As for `CN(Cc1cccnc1)C[C@@H]1OC[C@H]2CN(C(=O)C3CC3)CC[C@H]21.O=C(O)C(F)(F)F.O=C(O)C(F)(F)F`, the “Percent Effect” value is -11.76%.
